From the supplement of paper PMC10933113
Counter-ions that a name gives are not always drawn. ± gives the uncertainty stated by the source.

tested on: THP-1; assay: CD86 surface expression induction over DMSO control (% over DMSO); higher = stronger dendritic cell activation; conditions: exposure time: 24 h
Method: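 hCLAT-like CD54 and CD86 surface expression on THP1 cells after 24 h exposure at a single concentration (highest non-cytotoxic concentration, or 100-200 µM if not cytotoxic). Flow cytometry (iQue) was run on 5,000 live cells.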

| Compound | CD86 surface expression induction |
| --- | --- |
| C[C@@H]1O[C@@H](O[C@H]2C[C@@H](O)[C@]3(CO)[C@H]4[C@H](O)C[C@]5(C)[C@@H](C6=CC(=O)OC6)CC[C@]5(O)[C@@H]4CC[C@]3(O)C2)[C@H](O)[C@H](O)[C@H]1O [Ouabain] (10 µM) | 51.7 ± 16 |
| O=C1OC(CCN2CCCCC2)OC1(c1ccccc1)c1ccccc1 (centres undefined) [Pipoxolan hydrochloride] (100 µM) | 98.2 ± 160 |
| CCC(C)(NC(=O)c1cc(Cl)c(C)c(Cl)c1)C(=O)CCl (centres undefined) [Zoxamide] (10 µM) | -5.9 ± 2.3 |
| CCS(=O)(=O)CCSP(=O)(OC)OC [Demeton-S-methylsulphon] (10 µM) | -12.6 ± 14 |
| O=[N+]([O-])c1cc(C(F)(F)F)c(Cl)c([N+](=O)[O-])c1Cl [2,4-Dichloro-1,3-dinitro-5-(trifluoromethyl)benzene] (10 µM) | 34.2 ± 15 |
| CC(C)Nc1ccc(Nc2ccccc2)cc1 [N-Isopropyl-N'-phenyl-p-phenylenediamine] (10 µM) | 91.4 ± 6.8 |
| CN(C)c1ccc(N)cc1 [N,N-Dimethyl-p-phenylenediamine] (100 µM) | 44.5 ± 46 |
| N#C/C=C/C#N [Fumaronitrile] (10 µM) | -2.66 ± 6.7 |
| N#CCC#N [Propanedinitrile] (199 µM) | -2.3 ± 0.49 |
| CCc1cccc(CC)c1N(COC)C(=O)CCl [Alachlor] (100 µM) | 22.3 ± 7.5 |
| Nc1ccc(N)cc1 [1,4-Benzenediamine] (10 µM) | 29 |
| Cc1ccc2c(c1N)C(=O)c1ccccc1C2=O [1-Amino-2-methylanthraquinone] (100 µM) | 102 ± 24 |
| c1cc(OCC2CO2)cc(OCC2CO2)c1 (centres undefined) [Diglycidyl resorcinol ether (DGRE)] (10 µM) | -10.6 ± 5 |
| O=[N+]([O-])c1ccc(Oc2ccc(C(F)(F)F)cc2[N+](=O)[O-])cc1 [Fluorodifen] (10 µM) | -11.9 ± 9.2 |
| CCC(C)(c1ccc(O)cc1)c1ccc(O)cc1 [Bisphenol B] (200 µM) | 4.76 ± 3 |
| CS/C(C)=N\OC(=O)N(C)SN(C)C(=O)O/N=C(\C)SC [Thiodicarb] (10 µM) | -14.6 ± 7.8 |
| Cl/C=C\C[N+]12CN3CN(CN(C3)C1)C2 [Chloroallyl methenamine chloride] (10 µM) | -4.14 ± 1.1 |
| Nc1ccc2ccccc2c1 [2-Naphthylamine] (100 µM) | 68.7 ± 65 |
| O=C1C(Cl)=C(Cl)C(=O)C(Cl)=C1Cl [Chloranil] (100 µM) | 16.6 ± 9.4 |
| c1ccc(-c2cccc(-c3ccccc3)c2)cc1 [1,1':3',1''-Terphenyl] (200 µM) | 17.1 ± 26 |

| Compound | CD86 surface expression induction |
| --- | --- |
| Nc1ccc([N+](=O)[O-])cc1N [4-Nitro-1,2-phenylenediamine] (100 µM) | -1.29 ± 1.9 |
| C=C1C[C@@H]2[C@H](CC[C@]3(C)C(=O)CC[C@@H]23)[C@@]2(C)C=CC(=O)C=C12 [Exemestane] (100 µM) | 12.3 ± 25 |
| O=[N+]([O-])c1c(Cl)c(Cl)c(Cl)c(Cl)c1Cl [Pentachloronitrobenzene] (100 µM) | 55.3 ± 53 |
| CN(C)S(=O)(=O)N(SC(F)(Cl)Cl)c1ccccc1 [Dichlofluanid] (10 µM) | 88.09 ± 0.57 |
| ClC1=C(Cl)C(Cl)(Cl)C(Cl)=C1Cl [Hexachlorocyclopentadiene] (200 µM) | 99.2 ± 97 |
| CCOP(=S)(OCC)SC(CCl)N1C(=O)c2ccccc2C1=O (centres undefined) [Dialifor] (100 µM) | 0.69 ± 0.85 |
| COc1ccc(C(c2ccc(OC)cc2)C(Cl)(Cl)Cl)cc1 [Methoxychlor] (200 µM) | 70.8 ± 55 |
| Cc1cc(C2CC2)nc(Nc2ccccc2)n1 [Cyprodinil] (200 µM) | 44.9 ± 64 |
| C=CC(=O)OCC(COC(=O)C=C)(COC(=O)C=C)COC(=O)C=C [Pentaerythritol tetraacrylate] (10 µM) | 8.9 ± 7.2 |
| CCOCN(C(=O)CCl)c1c(C)cccc1CC [Acetochlor] (10 µM) | 90 ± 25 |
| CN1C[C@H](C(=O)N[C@]2(C)O[C@@]3(O)[C@@H]4CCCN4C(=O)[C@H](Cc4ccccc4)N3C2=O)C=C2c3cccc4[nH]cc(c34)C[C@H]21 [Ergotamine D-tartrate*] (79 µM) | 63 ± 77 |
| Cc1ccc(N=C=O)cc1N=C=O [Toluene-2,4-diisocyanate] (100 µM) | 3.76 ± 8.7 |
| O=C(CCl)CCl [1,3-Dichloropropanone] (200 µM) | 16.5 ± 17 |
| CCCCNC(=O)OCC#CI [Carbamic acid, butyl-, 3-iodo-2-propynyl ester] (10 µM) | -9.06 ± 2.4 |
| CCC(C)(CC)c1cc(NC(=O)c2c(OC)cccc2OC)on1 [Isoxaben] (200 µM) | 0.63 ± 1.4 |
| Nc1cc(Cl)ccc1O [2-Amino-4-chlorophenol] (200 µM) | 41.9 ± 31 |
| O=C1C=CC(=O)c2ccccc21 (10 µM) | 366 ± 22 |
| CCCOC/C(=N\c1ccc(Cl)cc1C(F)(F)F)n1ccnc1 [Triflumizole] (10 µM) | -11.1 ± 7.1 |
| CN(C)c1ccc(N(C)C)cc1 [*N,N,N',N'-Tetramethyl-p-phenylenediamine] (200 µM) | 52.4 ± 59 |
